Anthrax LF prot – anthrax lethal factor protease inhibition; P15917; multiplex microsphere protease cleavage assay, LF; inhibition, % at 10 µM; actives 0.12% (n = 360,000); AID 588501; note: plate controls were buffer without enzyme for full effect and enzyme alone for no effect
Target sequence (P15917 whole entry, looked up): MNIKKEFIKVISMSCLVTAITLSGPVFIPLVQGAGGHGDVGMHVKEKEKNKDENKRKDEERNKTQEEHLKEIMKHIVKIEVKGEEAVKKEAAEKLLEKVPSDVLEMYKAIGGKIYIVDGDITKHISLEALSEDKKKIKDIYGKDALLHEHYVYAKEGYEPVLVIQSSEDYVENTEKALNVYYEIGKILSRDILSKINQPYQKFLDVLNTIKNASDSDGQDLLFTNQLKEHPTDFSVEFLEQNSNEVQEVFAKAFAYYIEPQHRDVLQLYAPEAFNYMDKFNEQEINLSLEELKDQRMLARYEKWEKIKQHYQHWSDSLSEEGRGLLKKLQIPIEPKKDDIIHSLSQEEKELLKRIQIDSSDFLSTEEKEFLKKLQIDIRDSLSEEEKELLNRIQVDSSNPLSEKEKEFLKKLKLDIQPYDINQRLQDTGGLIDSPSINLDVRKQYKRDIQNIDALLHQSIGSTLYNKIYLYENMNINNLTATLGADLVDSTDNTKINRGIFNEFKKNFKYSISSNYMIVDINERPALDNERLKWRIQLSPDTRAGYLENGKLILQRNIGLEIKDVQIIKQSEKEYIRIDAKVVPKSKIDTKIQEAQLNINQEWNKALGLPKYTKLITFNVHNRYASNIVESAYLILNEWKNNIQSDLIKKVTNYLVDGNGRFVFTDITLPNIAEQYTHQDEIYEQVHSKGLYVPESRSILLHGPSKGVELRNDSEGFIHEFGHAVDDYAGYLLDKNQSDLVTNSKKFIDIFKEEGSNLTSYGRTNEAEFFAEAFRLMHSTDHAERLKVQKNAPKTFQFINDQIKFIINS
Bead autofluor – compound fluorescence in toxin protease inhibitor counterscreen | compound autofluorescence counterscreen, microsphere flow cytometry; stronger effect = higher value | fluorescence intensity (concentration not given with the values) | actives 3.1% (n = 360,000); in the data active = fluorescence intensity above about 16000; inconclusive = no clear call, values can overlap the other calls
BoNT-F LC inh – BoNT F light chain protease inhibition; Multiplex microsphere protease cleavage assay, flow cytometry; inhibition, % at 10 µM; actives 0.22% (n = 360,000); AID 588497; in the data active = inhibition above about 35%, passing the limit was not always enough; inconclusive = no clear call, values can overlap the other calls; note: plate controls were buffer without enzyme for full effect and enzyme alone for no effect
Mtb FBA inh – inhibits M. tuberculosis FBA enzyme; actives 2.3% (n = 360,000); AID 588726; inhibition, % at 1 µM; purified M. tuberculosis FBA, fluorescence read-out; in the data active = inhibition above about 27%;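 note: 0% = vehicle and 100% = reference inhibitor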
GDH-TPI counter – counter-screen for M. tuberculosis FBA inhibitors: GDH-TPI coupled enzymes; AID 588335; actives 1.2% (n = 360,000); GDH-TPI coupled enzyme counterscreen, NADH absorbance; inhibition, % at 4.8 µM; in the data active = inhibition above about 30%;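 note: 0% = DMSO wells and 100% = wells lacking the enzyme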
BoNT-A LC inh2 – inhibitors of Botulinum neurotoxin A light chain protease | inhibition, % at 10 µM | actives 0.17% (n = 360,000) | AID 588499 | multiplex microsphere protease substrate cleavage, flow cytometry; note: plate controls were buffer without enzyme for full effect and enzyme alone for no effect
Starred values were filed as active, the others as inactive; ? = inconclusive; . = no result shown; + = active, no number. A selection: hits, their analogues and other compounds. The true share with any hit is near 6.6%. Cut-off read from the data, not from the text of the source, unless noted: active = inhibition above about 30%; inconclusive = no clear call, values can overlap the other calls; inactive = below that.

SMILES	Anthrax LF prot	Bead autofluor	BoNT-F LC inh	Mtb FBA inh	GDH-TPI counter	BoNT-A LC inh2
Cc1ccc(-n2c(SCC(=O)N3CCCc4ccccc43)nnc2-c2cccnc2)c(C)c1	10	26671*	24	1	2	7
CCOC(=O)CNC(=O)C1(c2ccccc2)CCCC1	1	16511*	-4	-3	11	-1
CCN(CC)S(=O)(=O)c1ccc(C(=O)Nc2ccc3c(c2)OCO3)cc1	11	4588	-5	0	1	0
Cc1ccc(N2C3=C(C(=O)CC(C)(C)C3)C(c3cn(C)nc3C)C3=C2CC(C)(C)CC3=O)cc1	12	20845*	-14	3	25	29
CSc1nc2ccc(S(=O)(=O)N(C)C)cc2s1	-3	20777*	-2	-4	7	?
O=C(NC(=S)NNC(=O)c1ccccc1O)c1cccc([N+](=O)[O-])c1	0	3792	?	1	8	-8
COCc1nc(-c2ccc(-c3ccc(OC)cc3)nc2OC)no1	-2	4496	-7	+	17	0
COCCCn1c(=NC(C)=O)c(C#N)cc2c(=O)n3cccc(C)c3nc21	-16	4502	-60	+	-1	-2
CC1CCN(CC(=O)Nc2ccc(N3CCCCCC3)cc2)CC1	-20	4265	-39	0	-2	0
COc1ccccc1C1C(C#N)=C(N)Oc2cc(C)n(CCCn3ccnc3)c(=O)c21 (stereo unspecified)	-5	4121	0	-3	3	-1
O=C(COc1ccccc1)NC(Cc1c[nH]c2ccccc12)C(=O)O (stereo unspecified)	-5	16391*	0	-2	8	0
CCOC(=O)Cn1cc(C(=O)c2ccco2)c2ccccc21	0	9717	-7	4	20	-1
CN(Cc1nc2ccccc2n1C)c1ccccc1	.	.	.	3	13	.
COc1cc2c(cc1OC)[C@@H](NC(=O)CCc1ccccc1)[C@H](OCc1ccccc1)C2	0	3535	1	-1	5	0
c1csc(-c2nnc(Cc3cccc4ccccc34)o2)c1	-3	23714*	-6	-1	12	?
Cc1ccc2[nH]c3c(=S)nc[nH]c3c2c1	0	2521	-4	0	26	2
CCN1CCN(c2oc(-c3ccc([N+](=O)[O-])cc3)nc2C#N)CC1	10	5969	12	-1	1	3
Cc1c(N/C(=N/S(=O)(=O)c2ccc(F)cc2)c2ccccc2)c(=O)n(-c2ccccc2)n1C	2	4270	-3	5	3	0
CCOc1ccccc1-n1c(N)c(C(N)=O)sc1=S	2	16402*	2	-2	32*	0
Cc1cc(C)nc(N/N=C/c2ccco2)n1	3	7861	-1	-2	31*	1
CSCCNC(=O)Nc1c(-c2c(Cl)cccc2Cl)noc1C	10	4785	?	-1	16	-6
CCC(CC)c1nnc(NC(=O)Oc2ccccc2)s1	7	5722	42*	4	9	4
CCN(CC)c1nc2ccccc2nc1-n1nc(C)cc1C	-2	24280*	0	-5	4	?
COc1cc(C(=O)NN2C(=O)NC3(CCC(C)CC3)C2=O)ccc1OC(F)F (stereo unspecified)	-7	8829	3	-5	-2	0
NC(=O)CN1C(=O)C(O)(CC(=O)/C=C\C=C\c2ccccc2)c2ccccc21 (stereo unspecified)	2	8046	-5	0	34*	0
N/C(=N\OC(=O)CSc1ccccc1)c1ccncc1	-8	5604	14	-1	-1	0
Nn1c(SC/C=C/c2ccccc2)nnc1-c1cccnc1	-3	21822*	4	2	-1	3
Oc1ccc(CN2CCCCC2)c2cccnc12	-2	9628	-24	-4	-3	-2
COc1cc2c(cc1OC)C(C)N(C(=O)c1cc3c(C)cc(C)cc3[nH]1)CC2 (stereo unspecified)	-1	4850	-1	-2	4	1

From PubChem BioAssay
